Screens as filed in PubChem BioAssay.
NPC1 prom act – qHTS Assay for NPC1 Promoter Activators; Huh7 NPC1 promoter luciferase reporter, 24 h; Potency, µM (series often up to 9.22 µM), usual class: activators; 320,000 tested, 2.4% active; further: nearly all actives have a fitted effect of over 60% in size
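Stably transfected Huh7 (NPC1 promoter→luciferase), 1500 cells/well in Opti-MEM + 10% FBS, 2 h settle, then compound 24 h at 37 °C. Luminescence after 10 min with Amplite reagent.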
Rab9 promoter act – qHTS Assay for Rab9 Promoter Activators | AID 485297, 2010 | 320,000 tested, 2.8% active | Potency, µM (highest dose often 9.22 µM), hits mostly activators | Huh7 Rab9 promoter-luciferase reporter, luminescence, 24 h; further: nearly all actives have a fitted effect of over 60% in size
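Luminescence from Amplite-detected luciferase (10 minutes, ambient) reports Rab9 promoter activation. Before that, stable Rab9-luciferase Huh7 cells (1500/well, reduced-serum OP-MEM I plus 10% FBS) were exposed to compound for 24 hours at 37C.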
FLuc counter – qHTS profiling assay for firefly luciferase inhibitor/activator using purifed enzyme and Km concentrations of substrates (counterscreen for miR-21 project); Luciferin 4-monooxygenase (Photinus pyralis), P08659; purified FLuc, Km substrates, luminescence inhibition; Potency, µM (highest dose often 57.5 µM), usual class: inhibitors; 360,000 tested, 6.9% active; further: nearly all actives have a fitted effect of over 55% in size
Target sequence (P08659 whole entry, looked up): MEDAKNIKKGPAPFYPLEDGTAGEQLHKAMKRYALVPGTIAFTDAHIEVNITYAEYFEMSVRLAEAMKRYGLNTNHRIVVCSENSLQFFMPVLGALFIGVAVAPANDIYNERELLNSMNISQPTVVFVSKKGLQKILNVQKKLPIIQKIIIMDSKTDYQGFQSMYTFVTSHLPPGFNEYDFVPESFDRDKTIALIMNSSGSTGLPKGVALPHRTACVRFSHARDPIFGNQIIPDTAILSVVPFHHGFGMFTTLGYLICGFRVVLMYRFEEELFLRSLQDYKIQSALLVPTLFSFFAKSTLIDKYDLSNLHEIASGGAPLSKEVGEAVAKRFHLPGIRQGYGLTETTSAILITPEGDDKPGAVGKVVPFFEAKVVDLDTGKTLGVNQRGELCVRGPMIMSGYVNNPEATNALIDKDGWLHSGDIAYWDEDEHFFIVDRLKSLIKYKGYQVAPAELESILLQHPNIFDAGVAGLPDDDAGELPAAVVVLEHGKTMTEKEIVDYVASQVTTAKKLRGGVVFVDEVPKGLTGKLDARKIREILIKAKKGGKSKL
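Purified P. pyralis luciferase, 10 nM final, with Km-level 10 uM D-luciferin and 10 uM ATP in 50 mM Tris acetate pH 7.5, 10 mM Mg acetate, 0.01% Tween-20, 0.05% BSA; 6-point qHTS titration about 60 µM downward; luminescence read.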
SMN2 splice enh – qHTS Assay for Enhancers of SMN2 Splice Variant Expression. HEK293 SMN2-luciferase splicing reporter, luminescence, 30-36 h. Potency, µM (highest dose often 46.1 µM), most hits filed as activators. 210,000 tested, 2.8% active; further: nearly all actives have a fitted effect of over 55% in size
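HEK293 cells carry an SMN2 […]–luciferase reporter in which exon 7 inclusion puts luciferase in frame. Cells were plated 10-12 h before compound addition, then incubated 30-36 h at 37C. ONE-Glo luminescence was read; sodium butyrate at 4.5 mM final served as control.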
ELG1 DNA repair – qHTS screen for small molecules that inhibit ELG1-dependent DNA repair in human embryonic kidney (HEK293T) cells expressing luciferase-tagged ELG1; HEK293T ELG1-luciferase reporter, luminescence, 16 h; DNA damage induced by 5-fluorouridine; Potency, µM (titrated, usually from 46.1 µM), hits mostly inhibitors; 330,000 tested, 2.3% active; further: nearly all actives have a fitted effect of over 55% in size
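DMSO vehicle served as the neutral condition. Each well held 2,000 cells given 5-fluorouridine plus compound; after 16 hr at 37 °C/5% CO2, ONE-Glo was added and luciferase measured 30 min later.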
ELG1 genotox – qHTS screen for small molecules that induce genotoxicity in human embryonic kidney (HEK293T) cells expressing luciferase-tagged ELG1. HEK293T ELG1-luciferase reporter, luminescence, 16 h. Potency, µM (highest dose often 46 µM), actives largely listed as activators. 330,000 tested, 1.3% active. AID 504466, 2011; further: nearly all actives have a fitted effect of over 60% in size
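Screening used a luciferase reporter fused to human ELG1 in HEK293T cells. Luminescence was read on a CCD plate imager after 16 hr exposure and 30 min ONE-Glo incubation.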
ELG1 FLuc counter – qHTS screen for small molecules that inhibit ELG1-dependent DNA repair: Hit Confirmation in Cell-Based Luciferin Assay. Potency, µM (highest dose often 46.1 µM), actives largely listed as inhibitors. cell-free firefly luciferase luminescence counter-screen, ViewLux. 350 tested, 3% active. AID 624247, 2012. shares compounds with ELG1 DNA repair
ELG1 Luc conf – HTS assay for small molecules that inhibit ELG1-dependent DNA repair in human embryonic kidney (HEK293T) cells expressing luciferase-tagged ELG1: Hit Confirmation | shares compounds with ELG1 DNA repair | HEK293T ELG1-luciferase levels, luminescence; cells co-treated with 5-fluorouridine | Potency, µM (top dose mostly 46.1 µM), usual class: inhibitors | 670 tested, 68% active | AID 624248, 2012; further: nearly all actives have a fitted effect of over 55% in size
ELG1 MMS Luc – MMS-stimulated human ELG1 repair inhibition, confirmed; shares compounds with ELG1 DNA repair; 670 tested, 53% active; HEK293T luciferase-tagged ELG1 level, MMS stimulated; Potency, µM (top dose mostly 46.1 µM), usual class: inhibitors; further: nearly all actives have a fitted effect of over 60% in size
ELG1 5FU viab – qHTS screen for small molecules that inhibit ELG1-dependent DNA repair: Hit Confirmation with 5FU Viability; shares compounds with ELG1 DNA repair; cell viability with 5-FU, ELG1-dependent repair; Potency, µM (series often up to 46.1 µM), most hits filed as cytotoxic; 670 tested, under 10 active; AID 624250, 2012;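 further: ELG1-luc HEK293T cells cotreated with 5-fluorouridine at 10 µM final; viability measured 16 h after compound addition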
ELG1 MMS cell – qHTS screen for small molecules that inhibit ELG1-dependent DNA repair: Hit Confirmation with MMS Viability. Potency, µM (highest dose often 46.1 µM), hits mostly cytotoxic. shares compounds with ELG1 DNA repair. Cell viability with MMS, ELG1-dependent DNA repair. 670 tested, 33% active;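 further: ELG1-luc HEK293T cells co-treated with 10 µM MMS; viability read 16 h after compound addition; nearly all actives have a fitted effect of over 60% in size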
ELG1 unstim viab – qHTS screen for small molecules that inhibit ELG1-dependent DNA repair: Hit Confirmation with Unstimulated Viability Assay. 900 tested, 8% active. Potency, µM (highest dose often 45.9 µM), usual class: cytotoxic. shares compounds with ELG1 DNA repair. cell viability counter-screen, unstimulated, luminescence;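 further: compound exposure lasted 16 hours before reading; nearly all actives have a fitted effect of over 55% in size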
FLuc enzyme – qHTS screen for small molecules that inhibit ELG1-dependent DNA repair: Hit Confirmation in Biochemical Luciferin Assay; shares compounds with ELG1 DNA repair; 350 tested, 10% active; Potency, µM (top dose mostly 57.5 µM), hits mostly inhibitors; purified firefly luciferase, luminescence counter-screen
A number is an active result; n = inactive; u = inconclusive; x = not tested or not shown; [ ] = another dose, or the depositor's remark. Sampled rows, rich in hits. Any-hit rate of the full collection: about 9.3%. The call rests on the fitted dose curve; in most records, active means well fitted curve in the direction sought with a large enough effect; inconclusive means small, poorly fitted or top-dose-only effect, or another doubt; inactive means no such curve, though single readings can be large; an effect the other way counts as inactive or inconclusive.

SMILES	NPC1 prom act	Rab9 promoter act	FLuc counter	SMN2 splice enh	ELG1 DNA repair	ELG1 genotox	ELG1 Luc conf	ELG1 MMS Luc	ELG1 5FU viab	ELG1 MMS cell	ELG1 unstim viab	others
O=C(N/N=C/c1cc(Br)ccc1OC(=O)c1ccc(Br)cc1)c1ccncc1	n	n	n	x	4.11µM	n	u	15.8µM	n	u	n
O=C(NNC(=O)c1cc2ccccc2o1)c1ccncc1	x	x	x	x	n	n	x	x	x	x	x
CCC(=O)N1CCc2cc(Br)cc(S(=O)(=O)N3CCC(C(=O)NCCCOC(C)C)CC3)c21	n	n	n	n	1.6µM	n	7.9µM	n	u	n	n
COc1ccc(-c2coc3cc(O)cc(O)c3c2=O)cc1	2.2µM	2.8µM	6µM	18µM	u	23µM	x	x	x	x	n
COc1ccc(Cl)cc1NC(=O)C(C)OC(=O)c1ccc(NS(=O)(=O)c2ccc3[nH]c(=O)[nH]c3c2)cc1 (stereo unspecified)	n	n	n	n[1.84 µM]	2.91µM	n	2.81µM	n	u	n	n
COc1cccc([C@@H]2Oc3ccc(OC)cc3C(=O)[C@H]2OC(=O)NS(=O)(=O)c2ccc(C)cc2)c1	x	x	x	11µM	x	x	x	x	x	x	n
CCOc1cc(/C=C2/C(=O)ON=C2C)ccc1O	n	n	u	x	n	n	x	x	x	x	x
CCOc1ccc(CC(=O)Nc2ccc(NC(=O)c3ccco3)cc2)cc1OCC	n	n	n	n	2.3µM	n	u	0.063µM	n	0.07µM	n
CC(=O)Nc1ccc(SC[C@H](C)CN2CC[C@H](C(C)(C)C)CCC2=O)cc1	n	n	n	x	u	n	x	x	x	x	x
COC(=O)N/N=C(\C)c1ccc(Br)cc1	n	n	u	n	u	n	x	x	x	x	x
Cc1ccc2c(c1)nnn2C1CCN(S(=O)(=O)c2ccc(C(=O)NC3CCCC3)cc2)CC1	n	n	n	n	4.5µM	n	3.1µM	u	u	u	u
CCCc1cc(C(=O)Nc2ccc(C#N)cc2)no1	n	n	n	x	u	n	x	x	x	x	x
NCCCCCCN	x	x	x	n	x	x	x	x	x	x	x
COc1cc(NC(=O)c2cccs2)c(OC)cc1NC(=O)c1ccco1	n	n	n	n	n	n	x	x	x	x	x
Cc1noc(NS(=O)(=O)c2ccc(N/C=C\C(=O)c3ccc(Br)cc3)cc2)c1C	n	n	27µM	x	u	n	x	x	x	x	x
COc1ccccc1-c1cc(C(=O)N/N=C/c2ccoc2)c2ccccc2n1	n	n	u	x	u	n	x	x	x	x	x
CCc1ccc(OCC(=O)Nc2ccc(-c3nc4ccccc4o3)c(O)c2)cc1	2µM	3.5µM	n	u	u	u	x	x	x	x	n	ELG1 FLuc counter=n;FLuc enzyme=n
COc1ccccc1-c1noc(CSc2nc3ccc(C)cc3[nH]2)n1	x	x	u	n	x	x	x	x	x	x	x
COc1ccccc1C(=O)NCC(=O)Nc1ccc2c(c1)OCO2	n	n	n	x	n	n	x	x	x	x	x
CN1CCN(c2ncnc3scc(-c4ccccc4Cl)c23)CC1	n	n	n	x	4.11µM	n	7.05µM	15.8µM	n	n	u
COc1cc(NC(=O)c2cc(-c3ccccc3)nc3c2cnn3C(C)C)cc(OC)c1OC	x	x	x	x	3.7µM	n	7.1µM	u	u	u	25µM
Oc1ccc(Cl)cc1C1=NNC(c2cc(Br)cc3c2OCOC3)C1 (stereo unspecified)	n	n	n	n	u	n	x	x	x	x	x
CC1CCc2nc(NC(=O)c3ccc(S(=O)(=O)N4CCCc5ccccc54)cc3)sc2C1 (stereo unspecified)	n	n	n	x	2.91µM	n	u	2.5µM	n	2.81µM	u
CCOC(=O)c1cnn(-c2cccc(Cl)c2)c1C1CCN(C(=O)OC(C)(C)C)CC1	x	x	n	n	x	x	x	x	x	x	x
CC(C)C(=O)N1CCN(c2nc(-c3ccc(Cl)cc3)cs2)CC1	n	n	n	x	n	n	x	x	x	x	x
COc1cc(CN2CCNC(=O)C2CC(=O)NCCCC2CCCC2)cc(OC)c1 (stereo unspecified)	n	n	n	x	n	n	x	x	x	x	x
COC(=O)Nc1nc2ccc(C(=O)c3cccs3)cc2[nH]1	u	n	x	n	x	x	x	x	x	x	n
COc1cc(OC)c2c(-c3cccc(-c4ccc(N(C)C)cc4)c3)cc(=O)oc2c1	x	x	x	x	u	2.6µM	x	x	x	x	n
COc1ccc(Cl)cc1NC(=O)Nc1ccccc1C(N)=O	n	n	n	n	n	n	x	x	x	x	x
